Results filed as inconclusive are left out. Active and inactive are the calls of the source. Unless noted, the call rests on the fitted dose curve; in most records, active means well fitted curve in the direction sought with a large enough effect; inconclusive means small, poorly fitted or top-dose-only effect, or another doubt; inactive means no such curve, though single readings can be large; an effect the other way counts as inactive or inconclusive.
Columns and labels:
[1] = target: Lysosomal acid glucosylceramidase (Homo sapiens) (UniProt P04062); assay: Glucocerebrosidase-p2 (AID 348; in the data active means potency below about 10 µM; further: potency means the concentration at half of the fitted maximal effect); conditions: purified GBA, blue fluorogenic substrate, 40 min
Summary of the method: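 Compounds titrated from 0.6 nM upwards against 0.2 nM enzyme in pH 5.9 citric acid/KH2PO4, taurocholate, tween-20; blue fluorogenic substrate 80 uM, 40 min room temperature, stopped and read Ex 365/Em 440 for AC50.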

[2] = target: Cytochrome P450 1A2 (Homo sapiens) (UniProt P05177); assay: p450-cyp1a2 (AID 410; calls by dose curve; further: potency means the concentration at half of the fitted maximal effect); conditions: recombinant CYP1A2, luciferin-ME demethylation, luminescence; series mostly up to 11.4 µM
Summary of the method: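 Inhibition was calculated relative to 57 uM furafylline (full inhibition). The reaction used human CYP1A2 at 20nM with Luciferin-ME at its Km, 100uM, driven by an NADPH-regenerating system for 60 min at room temperature.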

[3] = target: Glucocorticoid receptor (Homo sapiens) (UniProt P04150); assay: GR-GFP Redistribution (AID 450;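 active means compounds whose dose series gives a full or clear partial fitted curve of increased nuclear translocation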; further: potency means the concentration at half of the fitted maximal effect); conditions: U2OS GR-GFP nuclear translocation, laser cytometry, 2 h
[4] = target: Glucocorticoid receptor (Homo sapiens) (UniProt P04150); assay: GR-EFC Redistribution (AID 451; calls by dose curve; further: potency means the concentration at half of the fitted maximal effect); conditions: CHO-K1 GR-EFC translocation, beta-gal luminescence, 2 h
Summary of the method: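 CHO-K1 cells stably expressing nuclear-localized β-gal enzyme acceptor and GR fused C-terminally to the enzyme donor fragment; ligand-driven nuclear translocation restores β-gal by complementation. Compounds titrated up to 46 uM final, 2 h at 37 °C; luminescence read.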

[5] = target: 3',5'-cyclic-AMP phosphodiesterase 4B (Homo sapiens) (UniProt Q07343); assay: qHTS Assay for Inhibitors of PDE-IV (AID 607; active means well fitted activation curve with a large enough effect in the main read-out, with a control signal flat, not every such curve was filed as active; further: % of control where 0% means no effect); conditions: HEK293 ACTOne CNG channel cells, membrane potential fluorescence; series mostly up to 22.9 µM
Summary of the method: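 The readout is membrane depolarisation from a cAMP-sensing CNG channel, detected with a potential dye at ex 535/em 590. Cells were HEK293-derived (endogenous PDE-IV) at 1000 cells/well, titrated up to 22.9 uM final.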

[6] = qHTS Assay for Identification of Small Molecule Agonists for Hypoxia Response Element Signaling Pathway (AID 914; active means well fitted activation curve with a large enough effect in the signal ratio, with a control signal flat, not every such curve was filed as active; the % refers to the signal ratio; further: potency means the concentration at half of the fitted maximal effect); conditions: ME-180 HRE-bla reporter, beta-lactamase ratio, CoCl2, 17 h; activation: stronger effect = higher value
Summary of the method: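 ME-180 cells carrying an HRE-driven beta-lactamase reporter were treated with compounds in a titration series plus an EC50 level of CoCl2 for 17 h at 37 degrees Celsius; CCF4 readout as the 460nm/530nm ratio gave AC50 values.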

[7] = NFAT Signaling Pathway (AID 444; active means well fitted curve in either direction with a large enough effect, not every such curve was filed as active;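 further: carbachol stimulus at about its EC50 of 1 µM final; on the % scale 0 is the no-effect control and ±100 the full control effect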); conditions: Jurkat NFAT-bla M1, carbachol, beta-lactamase ratio, 5 h; at 7.69 µM (top of the series) unless noted
Summary of the method: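 Jurkat cells carrying an NFAT-driven β-lactamase reporter and co-transfected muscarinic M1 receptor were treated with compound plus carbachol (1 uM final, an EC50 level) for 5 h at 37 °C. CCF4 loading followed for 1 h at RT; 460/530 nm ratio gave %activity.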

[8] = Stat Signaling Pathway (AID 446; active means well fitted curve in either direction with a large enough effect, not every such curve was filed as active;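 further: ME-180 cervical cancer cells given 40 pM IL-6 alongside compound; SIE-controlled beta-lactamase reporter measured as 460/530 nm FRET emission ratio; on the % scale 0 is the no-effect control and ±100 the full control effect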); conditions: ME-180 SIE beta-lactamase reporter, IL-6 stimulated, 5 h; at 7.69 µM (top of the series) unless noted
Summary of the method: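 Screening format detects activators and inhibitors alike: ME-180 SIE-bla cells stimulated at 40 pM IL-6 for 5 hrs with compound, then dual-emission beta-lactamase read at 405 nm excitation.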

[9] = target: Mitogen-activated protein kinase 10 (Mus musculus) (UniProt Q61831); assay: JNK3 AlphaScreen Assay (AID 530; active means well fitted curve in either direction with a large enough effect, not every such curve was filed as active;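 further: kinase came from lysate of stimulated human HepG2 cells; signal reports phosphorylation of biotinylated GST-cJun 1-79 at Ser73 with 10 µM ATP; on the % scale 0 is the no-effect control and ±100 the full control effect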); conditions: JNK3 lysate, c-Jun phosphorylation; series mostly up to 11.4 µM
Summary of the method: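 JNK3 came from HepG2 lysates pre-activated with IL-1beta and TNF-alpha and phosphorylated biotinylated GST-cJun (1-79) at 10 uM ATP, pH 7.6, room temperature. Compounds were titrated. AlphaScreen signal used anti-phospho-cJun (Ser73) antibody.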

[10] = target: ATP-dependent 6-phosphofructokinase (Trypanosoma brucei brucei) (UniProt O15648); assay: qHTS Assay to Find Inhibitors of T. brucei phosphofructokinase: hit validation (AID 492961);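 further: luminescence reports ADP formed as PFK phosphorylates fructose-6-phosphate with ATP; on the % scale 0 is the no-effect control and ±100 the full control effect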; conditions: T. brucei PFK, ADP-Glo luminescence; series mostly up to 51.4 µM
Summary of the method: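 PFK 1.25 nM, F6P 0.5 mM, ATP 0.1 mM, MgCl2 5 mM, 0.1 M TEA pH 8.0, Tween20 0.01%, BSA 0.1%; 45 min RT. ADP-Glo two-step detection, luminescence. qHTS titration; curve fitting with curve-class categorization.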

[11] = target: Luciferin 4-monooxygenase (Photinus pyralis) (UniProt P08659); assay: Biochemical firefly luciferase enzyme assay for NPC (AID 624030);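 further: purified P. pyralis luciferase at 10 nM with luciferin and ATP substrate; 0% = DMSO and -100% = full luciferase inhibition by PTC124 control; nearly all actives have a fitted effect of over 70% in size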; conditions: purified P. pyralis luciferase, luminescence, 5 min; series mostly up to 58.6 µM
Summary of the method: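 Counter-screen for direct inhibition of the luciferase enzyme by approved-drug library compounds, run at 10 nM enzyme in 50 mM Tris acetate (final). Luminescence was read within 5 min of enzyme-buffer addition and normalized to PTC124 versus DMSO (0%).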

[12] = S16 Schwann cell viability assay (CellTiter-Glo assay) (AID 624031); conditions: S16 rat Schwann cells viability, 24 h; series mostly up to 57.5 µM; further: potency means the concentration at half of the fitted maximal effect; nearly all actives have a fitted effect of over 70% in size
Summary of the method: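 Native S16 rat Schwann cells in DMEM/10% FBS without phenol red were incubated overnight, then exposed to compounds for 24 h at 37 °C/5% CO2. Viability was read as ATP luminescence (CellTiter-Glo), normalized to no-cell wells and DMSO (0%).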

[13] = S16 Schwann cell PMP22 intronic element firefly luciferase assay (AID 624032); conditions: S16 rat Schwann cells, PMP22 element FLuc, 24 h; series mostly up to 57.5 µM;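 further: plate controls were DMSO for no effect and PTC124 positive control mean for full effect; nearly all actives have a fitted effect of over 30% in size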
Summary of the method: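 Rat S16 Schwann cells stably carrying a PMP22 intronic element-driven Fluc reporter were seeded overnight, then exposed to compounds for 24 h at 37 °C. Luminescence was normalized to PTC124 (positive control) and DMSO (0% activity).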

[14] = S16 Schwann cell PMP22 intronic element beta-lactamase assay (AID 624044; calls by dose curve;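 further: 0% = DMSO and -100% = potassium clavulanate positive control; nearly all actives have a fitted effect of over 15% in size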); conditions: S16 rat Schwann cells, PMP22 element beta-lactamase FRET, 24 h; series mostly up to 38.3 µM
Summary of the method: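 Rat S16 Schwann cells with beta-Lac driven by a PMP22 intronic element, compound-treated 24 h at 37 °C. LiveBLAzer FRET B/G read: 460 nm normalized to potassium clavulanate vs DMSO; 535 nm FRET as viability; concentration-effect curves classified.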

[15] = qHTS profiling for inhibitors of Plasmodium falciparum proliferation (AID 504749); further: nearly all actives have a fitted effect of over 60% in size; further: potency means the concentration at half of the fitted maximal effect;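 on activity, negative = inhibition: 0% = DMSO vehicle and full inhibition = artemisinin control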; conditions: P. falciparum in erythrocytes, SYBR Green DNA, 72 h, at 28.7 µM (top of the series)
Summary of the method: (§1)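 P. falciparum-infected erythrocytes (0.3% parasitemia, 2.5% hematocrit final) were exposed to compounds for 72 h at 37 C in 5% CO2, then lysed with SYBR Green buffer overnight at room temperature; parasite DNA fluorescence was normalized to artemisinin and DMSO controls.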

7G8 = assay: as above; conditions: P. falciparum in erythrocytes, SYBR Green DNA, 72 h; series mostly up to 28.7 µM
Summary of the method: as §1

ATS189 = assay: as above; conditions: P. falciparum in erythrocytes, SYBR Green DNA, 72 h; series mostly up to 28.7 µM
Summary of the method: as §1

CP185 = assay: as above; conditions: P. falciparum in erythrocytes, SYBR Green DNA, 72 h; series mostly up to 28.7 µM
Summary of the method: as §1

CP192 = assay: as above; conditions: P. falciparum in erythrocytes, SYBR Green DNA, 72 h; series mostly up to 28.7 µM
Summary of the method: as §1

CP201 = assay: as above; conditions: P. falciparum in erythrocytes, SYBR Green DNA, 72 h; series mostly up to 28.7 µM
Summary of the method: as §1

CP238 = assay: as above; conditions: P. falciparum in erythrocytes, SYBR Green DNA, 72 h; series mostly up to 28.7 µM
Summary of the method: as §1

CP247 = assay: as above; conditions: P. falciparum in erythrocytes, SYBR Green DNA, 72 h; series mostly up to 28.7 µM
Summary of the method: as §1

CP252 = assay: as above; conditions: P. falciparum in erythrocytes, SYBR Green DNA, 72 h; series mostly up to 28.7 µM
Summary of the method: as §1

CP262 = assay: as above; conditions: P. falciparum in erythrocytes, SYBR Green DNA, 72 h; series mostly up to 28.7 µM
Summary of the method: as §1

CP265 = assay: as above; conditions: P. falciparum in erythrocytes, SYBR Green DNA, 72 h; series mostly up to 28.7 µM
Summary of the method: as §1

CP266 = assay: as above; conditions: P. falciparum in erythrocytes, SYBR Green DNA, 72 h; series mostly up to 28.7 µM
Summary of the method: as §1

CP315 = assay: as above; conditions: P. falciparum in erythrocytes, SYBR Green DNA, 72 h; series mostly up to 28.7 µM
Summary of the method: as §1

CP325 = assay: as above; conditions: P. falciparum in erythrocytes, SYBR Green DNA, 72 h; series mostly up to 28.7 µM
Summary of the method: as §1

CP329 = assay: as above; conditions: P. falciparum in erythrocytes, SYBR Green DNA, 72 h; series mostly up to 28.7 µM
Summary of the method: as §1

DFO2036 = assay: as above; conditions: P. falciparum in erythrocytes, SYBR Green DNA, 72 h; series mostly up to 28.7 µM
Summary of the method: as §1

DIV14 = assay: as above; conditions: P. falciparum in erythrocytes, SYBR Green DNA, 72 h; series mostly up to 28.7 µM
Summary of the method: as §1

DIV17 = assay: as above; conditions: P. falciparum in erythrocytes, SYBR Green DNA, 72 h; series mostly up to 28.7 µM
Summary of the method: as §1

GB4 = assay: as above; conditions: P. falciparum in erythrocytes, SYBR Green DNA, 72 h; series mostly up to 28.7 µM
Summary of the method: as §1

HB3 = assay: as above; conditions: P. falciparum in erythrocytes, SYBR Green DNA, 72 h; series mostly up to 28.7 µM
Summary of the method: as §1

ICS = assay: as above; conditions: P. falciparum in erythrocytes, SYBR Green DNA, 72 h; series mostly up to 28.7 µM
Summary of the method: as §1

N140 = assay: as above; conditions: P. falciparum in erythrocytes, SYBR Green DNA, 72 h; series mostly up to 28.7 µM
Summary of the method: as §1

P93_24 = assay: as above; conditions: P. falciparum in erythrocytes, SYBR Green DNA, 72 h; series mostly up to 28.7 µM
Summary of the method: as §1

PAD = assay: as above; conditions: P. falciparum in erythrocytes, SYBR Green DNA, 72 h; series mostly up to 28.7 µM
Summary of the method: as §1

PC15 = assay: as above; conditions: P. falciparum in erythrocytes, SYBR Green DNA, 72 h; series mostly up to 28.7 µM
Summary of the method: as §1

SC27B = assay: as above; conditions: P. falciparum in erythrocytes, SYBR Green DNA, 72 h; series mostly up to 28.7 µM
Summary of the method: as §1

W2 = assay: as above; conditions: P. falciparum in erythrocytes, SYBR Green DNA, 72 h; series mostly up to 28.7 µM
Summary of the method: as §1

Chain of 3',5'-cyclic-AMP phosphodiesterase 4B (Homo sapiens) (Q07343 whole entry, looked up): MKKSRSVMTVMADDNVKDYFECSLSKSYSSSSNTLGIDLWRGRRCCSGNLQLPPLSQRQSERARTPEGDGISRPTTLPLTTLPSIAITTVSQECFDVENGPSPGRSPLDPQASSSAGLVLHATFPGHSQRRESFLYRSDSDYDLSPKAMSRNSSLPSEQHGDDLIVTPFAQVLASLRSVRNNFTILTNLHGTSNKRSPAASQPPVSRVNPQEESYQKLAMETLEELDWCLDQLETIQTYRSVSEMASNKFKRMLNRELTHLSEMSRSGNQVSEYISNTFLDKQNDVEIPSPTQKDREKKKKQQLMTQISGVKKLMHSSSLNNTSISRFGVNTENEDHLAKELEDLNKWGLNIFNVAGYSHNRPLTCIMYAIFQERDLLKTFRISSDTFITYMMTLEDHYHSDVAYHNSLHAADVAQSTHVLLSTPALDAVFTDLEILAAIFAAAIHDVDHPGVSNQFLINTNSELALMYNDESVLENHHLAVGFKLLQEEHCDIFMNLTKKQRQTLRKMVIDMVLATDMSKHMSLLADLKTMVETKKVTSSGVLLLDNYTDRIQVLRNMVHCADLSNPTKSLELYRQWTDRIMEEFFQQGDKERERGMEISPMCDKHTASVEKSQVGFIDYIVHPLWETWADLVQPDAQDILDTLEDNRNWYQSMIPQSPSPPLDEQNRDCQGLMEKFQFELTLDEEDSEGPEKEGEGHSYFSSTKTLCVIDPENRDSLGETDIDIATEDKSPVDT
Chain of Glucocorticoid receptor (Homo sapiens) (P04150 whole entry, looked up, the tested form may be a part): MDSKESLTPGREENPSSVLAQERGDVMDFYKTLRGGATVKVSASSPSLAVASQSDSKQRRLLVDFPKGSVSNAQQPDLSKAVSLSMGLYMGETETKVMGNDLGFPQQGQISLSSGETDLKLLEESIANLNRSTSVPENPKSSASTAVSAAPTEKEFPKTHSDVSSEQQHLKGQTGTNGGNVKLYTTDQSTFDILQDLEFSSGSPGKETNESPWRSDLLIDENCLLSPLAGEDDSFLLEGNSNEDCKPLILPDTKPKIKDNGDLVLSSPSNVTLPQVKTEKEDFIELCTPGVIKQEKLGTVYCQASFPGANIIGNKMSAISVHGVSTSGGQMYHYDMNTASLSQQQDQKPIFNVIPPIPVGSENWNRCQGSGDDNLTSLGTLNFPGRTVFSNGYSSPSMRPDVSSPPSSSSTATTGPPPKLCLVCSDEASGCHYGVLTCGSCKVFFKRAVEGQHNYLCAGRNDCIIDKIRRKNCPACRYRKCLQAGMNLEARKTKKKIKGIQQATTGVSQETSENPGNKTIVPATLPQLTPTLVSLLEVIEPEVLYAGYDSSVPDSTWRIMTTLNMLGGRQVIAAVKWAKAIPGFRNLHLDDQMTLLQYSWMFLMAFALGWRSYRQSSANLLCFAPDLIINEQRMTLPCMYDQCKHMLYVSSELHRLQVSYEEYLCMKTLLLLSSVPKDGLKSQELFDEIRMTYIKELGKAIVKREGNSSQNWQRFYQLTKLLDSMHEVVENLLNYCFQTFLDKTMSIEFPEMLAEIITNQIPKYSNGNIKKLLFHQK
Chain of Lysosomal acid glucosylceramidase (Homo sapiens) (P04062 whole entry, looked up): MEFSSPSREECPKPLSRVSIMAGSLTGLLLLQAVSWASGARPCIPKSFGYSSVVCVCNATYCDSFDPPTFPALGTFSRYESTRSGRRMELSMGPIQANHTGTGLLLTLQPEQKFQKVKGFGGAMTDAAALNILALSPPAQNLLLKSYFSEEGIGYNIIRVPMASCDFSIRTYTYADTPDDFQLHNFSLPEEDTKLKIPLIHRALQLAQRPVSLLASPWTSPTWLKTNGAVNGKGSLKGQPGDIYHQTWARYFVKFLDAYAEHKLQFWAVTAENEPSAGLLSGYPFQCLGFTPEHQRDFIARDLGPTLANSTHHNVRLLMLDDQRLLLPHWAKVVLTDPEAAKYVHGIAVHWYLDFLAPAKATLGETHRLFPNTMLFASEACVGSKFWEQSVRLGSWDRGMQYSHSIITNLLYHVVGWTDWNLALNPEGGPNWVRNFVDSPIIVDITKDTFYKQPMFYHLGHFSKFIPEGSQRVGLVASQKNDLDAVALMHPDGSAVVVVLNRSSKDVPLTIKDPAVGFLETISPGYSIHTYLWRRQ
Chain of Luciferin 4-monooxygenase (Photinus pyralis) (P08659 whole entry, looked up): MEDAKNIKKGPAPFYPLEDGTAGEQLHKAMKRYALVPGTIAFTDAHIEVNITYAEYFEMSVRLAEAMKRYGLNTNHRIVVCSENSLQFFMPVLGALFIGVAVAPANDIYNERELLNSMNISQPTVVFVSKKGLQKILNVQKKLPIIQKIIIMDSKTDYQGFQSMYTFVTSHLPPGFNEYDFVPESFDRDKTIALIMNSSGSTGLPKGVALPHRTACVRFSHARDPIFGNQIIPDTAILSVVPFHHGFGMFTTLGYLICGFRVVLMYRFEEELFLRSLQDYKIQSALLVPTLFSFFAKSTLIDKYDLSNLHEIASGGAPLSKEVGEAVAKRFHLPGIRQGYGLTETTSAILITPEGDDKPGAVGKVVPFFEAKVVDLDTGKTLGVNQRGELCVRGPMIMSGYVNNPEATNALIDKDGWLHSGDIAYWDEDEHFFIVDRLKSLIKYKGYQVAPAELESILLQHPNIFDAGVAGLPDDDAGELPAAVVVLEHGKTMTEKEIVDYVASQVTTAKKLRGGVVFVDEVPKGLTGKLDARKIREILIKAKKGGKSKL
Chain of ATP-dependent 6-phosphofructokinase (Trypanosoma brucei brucei) (O15648 whole entry, looked up): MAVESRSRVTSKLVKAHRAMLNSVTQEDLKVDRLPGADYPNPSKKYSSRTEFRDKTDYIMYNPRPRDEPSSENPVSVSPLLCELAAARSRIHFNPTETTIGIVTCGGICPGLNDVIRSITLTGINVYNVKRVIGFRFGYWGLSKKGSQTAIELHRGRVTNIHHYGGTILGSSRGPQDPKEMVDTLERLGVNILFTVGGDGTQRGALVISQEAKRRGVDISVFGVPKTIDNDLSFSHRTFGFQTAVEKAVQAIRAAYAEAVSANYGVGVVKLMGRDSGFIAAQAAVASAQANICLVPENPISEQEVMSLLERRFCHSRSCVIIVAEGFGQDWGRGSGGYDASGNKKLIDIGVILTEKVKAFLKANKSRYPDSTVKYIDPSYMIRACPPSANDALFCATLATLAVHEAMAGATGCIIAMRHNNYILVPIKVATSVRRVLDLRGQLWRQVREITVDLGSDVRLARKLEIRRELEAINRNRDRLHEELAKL
Chain of Cytochrome P450 1A2 (Homo sapiens) (P05177 whole entry, looked up): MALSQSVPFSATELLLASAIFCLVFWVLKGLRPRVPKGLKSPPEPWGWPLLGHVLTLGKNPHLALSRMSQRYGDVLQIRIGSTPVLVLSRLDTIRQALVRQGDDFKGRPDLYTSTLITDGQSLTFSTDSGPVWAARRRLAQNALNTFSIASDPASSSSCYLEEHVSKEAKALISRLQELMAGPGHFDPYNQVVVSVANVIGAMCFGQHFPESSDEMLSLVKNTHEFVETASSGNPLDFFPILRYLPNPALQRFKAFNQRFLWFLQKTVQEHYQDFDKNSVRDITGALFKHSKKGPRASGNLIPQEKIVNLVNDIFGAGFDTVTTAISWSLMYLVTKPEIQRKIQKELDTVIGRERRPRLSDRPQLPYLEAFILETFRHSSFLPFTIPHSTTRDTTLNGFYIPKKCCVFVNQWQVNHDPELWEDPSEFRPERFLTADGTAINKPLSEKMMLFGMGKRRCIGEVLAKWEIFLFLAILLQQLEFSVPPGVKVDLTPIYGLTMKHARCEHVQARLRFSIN

O=c1c(-c2cc(F)cc(F)c2)nc2cnc(N3CCNCC3)nc2n1CCc1ccccc1
active: Potency [2] 20 µM | Potency [6] 3.16 µM
inactive: Potency [1] > 11.4 µM | Potency [3] > 9.22 µM | Potency [4] > 46 µM | Potency [5]

N[C@@H](CNO)C(=O)O
inactive: Potency [1] > 11.4 µM | activity change, negative = inhibition [7] 0.975% | activity, negative = inhibition [8] -9.2% | Potency [3] > 46 µM | Potency [4] > 9.22 µM | Potency [9] | Potency [5]

Cc1c(O)c(Br)c(C)c(O)c1Br (tested in a mixture with another compound)
inactive: Potency [1] > 11.4 µM | Potency [3] > 46 µM | Potency [4] > 9.22 µM | Potency [9] | Potency [5]
active: activity change, negative = inhibition [7] -77.8%

N#CCCn1c(=O)c(-c2ccc(F)cc2)nc2cnc(Oc3ccccc3)nc21
inactive: Potency [1] > 11.4 µM | activity change, negative = inhibition [7] -6.96% | activity, negative = inhibition [8] -5.37% | Potency [3] > 9.22 µM | Potency [4] > 46 µM | Potency [9] | Potency [5]

CCc1ccc2c(c1)N(C[C@H](C)CN(C)C)c1ccccc1S2
inactive: Potency [1] > 11.4 µM | activity, negative = inhibition [8] 3.53% | Potency [3] > 46 µM | Potency [4] > 9.22 µM | Potency [9] | Potency [5] | outcome [10] | outcome [11] | Potency [13] | outcome [14] | activity, negative = inhibition ([15]; parasite line A) -23.4% | activity, negative = inhibition ([15]; parasite line B) -17.5% | Potency (ATS189) | Potency (CP185) | Potency (CP192) | Potency (CP201) | Potency (CP238) | Potency (CP247) | Potency (CP252) | Potency (CP262) | Potency (CP265) | Potency (CP266) | Potency (CP315) | Potency (CP325) | Potency (CP329) | Potency (DFO2036) | Potency (HB3) | Potency (N140) | Potency (PAD) | Potency (PC15) | Potency (SC27B)
active: Potency [12] 28.7 µM | Potency (7G8) 10 µM | Potency (DIV14) 8.49 µM | Potency (DIV17) 6.01 µM | Potency (GB4) 7.57 µM | Potency (ICS) 7.94 µM | Potency (P93_24) 7.94 µM | Potency (W2) 7.57 µM

Reference: PubChem BioAssay (NCATS)
